# From the supplement of paper PMC8728848
# The entries come from a sample that favours the strongest signals as a whole.
# How the values were obtained:
# Assay in all cases: glycan array binding signal (z-score within array); higher = stronger binding
# [1] = system: Gal(a1-4)Gal(b1-4)GlcNAc(b1-3)Gal(b1-4)Glc; details: glycan notation: IUPAC condensed, linker removed
# Outline: (§1)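 The binding signal is a Z-score computed within each array and averaged over linkers. Arrays of the same protein sequence at different concentrations or buffers were also averaged together. Data originate from 3228 arrays in the Consortium for Functional Glycomics database, kept only where the protein sequence was available.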
# Gal(a1-3)Gal(b1-4)Glc = details: glycan notation: IUPAC condensed, linker removed
# Outline: as §1
# Gal(a1-4)Gal(b1-4)Gal = details: glycan notation: IUPAC condensed, linker removed
# Outline: as §1
# Gal(a1-3)Gal = details: glycan notation: IUPAC condensed, linker removed
# Outline: as §1
# Gal(a1-3)GalNAc = details: glycan notation: IUPAC condensed, linker removed
# Outline: as §1
# [2] = system: Gal(a1-3)[Gal(a1-4)]Gal(b1-4)GlcNAc; details: glycan notation: IUPAC condensed, linker removed
# Outline: as §1
# [3] = system: Gal(a1-3)Gal(b1-4)[Fuc(a1-3)]GlcNAc(b1-2)Man(a1-3)[Gal(a1-3)Gal(b1-4)[Fuc(a1-3)]GlcNAc(b1-2)Man(a1-6)]Man(b1-4)GlcNAc(b1-4)GlcNAc; details: glycan notation: IUPAC condensed, linker removed; mutation: R125K
# Outline: as §1
# [4] = system: Gal(a1-3)Gal(b1-4)[Fuc(a1-3)]GlcNAc; details: glycan notation: IUPAC condensed, linker removed; mutation: R125K
# Outline: as §1
# [5] = system: Gal(a1-3)Gal(b1-4)GlcNAc(b1-3)GalNAc; details: glycan notation: IUPAC condensed, linker removed
# Outline: as §1
# Gal(a1-3)Gal(b1-4)GlcNAc = details: glycan notation: IUPAC condensed, linker removed
# Outline: as §1
# Sequence of PILRb (Mus musculus), Q2YSF2 (Q2YSF2 entry or part of it): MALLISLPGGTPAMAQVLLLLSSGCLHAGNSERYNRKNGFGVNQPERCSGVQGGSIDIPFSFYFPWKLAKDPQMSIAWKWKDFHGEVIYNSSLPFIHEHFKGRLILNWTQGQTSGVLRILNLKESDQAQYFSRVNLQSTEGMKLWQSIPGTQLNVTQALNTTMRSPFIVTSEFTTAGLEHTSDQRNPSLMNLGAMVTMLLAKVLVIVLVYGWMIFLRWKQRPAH
# Sequence of C3b (Homo sapiens), P01024 (P01024 23-667): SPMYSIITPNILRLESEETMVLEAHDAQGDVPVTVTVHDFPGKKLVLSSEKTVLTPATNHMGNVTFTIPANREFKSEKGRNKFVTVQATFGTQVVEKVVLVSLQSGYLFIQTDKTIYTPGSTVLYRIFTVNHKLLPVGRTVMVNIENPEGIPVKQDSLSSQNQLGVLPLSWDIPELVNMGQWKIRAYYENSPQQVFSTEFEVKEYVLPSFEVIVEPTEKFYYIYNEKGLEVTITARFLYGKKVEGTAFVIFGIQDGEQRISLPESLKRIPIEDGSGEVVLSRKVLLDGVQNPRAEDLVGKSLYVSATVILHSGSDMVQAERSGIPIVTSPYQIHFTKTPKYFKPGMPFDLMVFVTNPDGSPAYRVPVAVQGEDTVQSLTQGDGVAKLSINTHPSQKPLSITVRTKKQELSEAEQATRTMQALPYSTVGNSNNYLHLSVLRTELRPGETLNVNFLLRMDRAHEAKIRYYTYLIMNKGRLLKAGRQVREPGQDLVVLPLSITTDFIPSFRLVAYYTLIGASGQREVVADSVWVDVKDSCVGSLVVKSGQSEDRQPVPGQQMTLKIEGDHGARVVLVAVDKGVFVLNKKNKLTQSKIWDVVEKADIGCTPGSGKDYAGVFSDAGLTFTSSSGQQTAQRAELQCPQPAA
# Sequence of CHT (Homo sapiens) (chain, as listed by the source): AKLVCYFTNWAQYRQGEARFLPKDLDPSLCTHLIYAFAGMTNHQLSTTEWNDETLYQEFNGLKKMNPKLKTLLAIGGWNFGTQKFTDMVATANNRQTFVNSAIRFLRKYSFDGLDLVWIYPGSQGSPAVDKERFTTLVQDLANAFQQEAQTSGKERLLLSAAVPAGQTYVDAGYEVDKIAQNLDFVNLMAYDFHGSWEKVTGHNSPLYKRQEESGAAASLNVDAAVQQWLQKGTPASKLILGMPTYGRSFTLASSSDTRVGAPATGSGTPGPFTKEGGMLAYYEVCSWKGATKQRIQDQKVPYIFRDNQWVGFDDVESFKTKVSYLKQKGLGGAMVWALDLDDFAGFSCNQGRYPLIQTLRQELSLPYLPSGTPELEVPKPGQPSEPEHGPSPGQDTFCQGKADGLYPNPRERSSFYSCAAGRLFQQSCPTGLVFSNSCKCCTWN
# Sequence of 6RG (Lolium perenne) (chain, as listed by the source): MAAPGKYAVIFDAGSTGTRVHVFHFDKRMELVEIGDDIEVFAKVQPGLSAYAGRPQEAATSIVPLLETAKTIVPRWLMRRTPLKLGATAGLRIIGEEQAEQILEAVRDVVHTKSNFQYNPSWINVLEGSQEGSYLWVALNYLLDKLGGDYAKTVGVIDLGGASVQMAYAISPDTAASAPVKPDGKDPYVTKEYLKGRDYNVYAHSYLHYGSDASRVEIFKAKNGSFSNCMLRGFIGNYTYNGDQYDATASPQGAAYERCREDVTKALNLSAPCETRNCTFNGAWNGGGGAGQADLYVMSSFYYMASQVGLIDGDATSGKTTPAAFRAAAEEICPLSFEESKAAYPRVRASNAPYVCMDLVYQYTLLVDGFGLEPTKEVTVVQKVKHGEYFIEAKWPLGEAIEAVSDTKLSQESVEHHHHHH
# Sequence of 6RG (Lolium perenne), B9U140 (B9U140 entry or part of it): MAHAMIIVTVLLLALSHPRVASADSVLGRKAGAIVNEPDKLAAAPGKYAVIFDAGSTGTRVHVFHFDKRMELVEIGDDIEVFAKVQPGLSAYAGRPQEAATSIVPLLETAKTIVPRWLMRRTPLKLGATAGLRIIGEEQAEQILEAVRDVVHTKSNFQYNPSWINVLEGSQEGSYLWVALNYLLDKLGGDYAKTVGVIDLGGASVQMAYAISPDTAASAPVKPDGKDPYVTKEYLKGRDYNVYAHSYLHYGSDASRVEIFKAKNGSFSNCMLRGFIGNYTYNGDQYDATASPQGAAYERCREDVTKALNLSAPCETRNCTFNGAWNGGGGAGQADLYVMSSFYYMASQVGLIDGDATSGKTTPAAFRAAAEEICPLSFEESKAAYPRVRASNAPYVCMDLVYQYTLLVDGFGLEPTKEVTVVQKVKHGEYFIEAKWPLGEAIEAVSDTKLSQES
# Sequence of Avaren (Actinomycete K97) (chain, as listed by the source): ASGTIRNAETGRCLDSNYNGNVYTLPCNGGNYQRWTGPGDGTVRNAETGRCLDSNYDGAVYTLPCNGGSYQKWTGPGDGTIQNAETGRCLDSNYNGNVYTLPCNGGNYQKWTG
# Sequence of Aggrecan (Rattus norvegicus), NP_071526 (chain, as listed by the source): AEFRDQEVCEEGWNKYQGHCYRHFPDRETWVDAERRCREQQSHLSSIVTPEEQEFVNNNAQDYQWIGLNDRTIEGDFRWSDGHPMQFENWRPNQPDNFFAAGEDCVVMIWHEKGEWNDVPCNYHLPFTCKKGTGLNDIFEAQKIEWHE
# Sequence of PILRa (Mus musculus), Q2YSF3 (Q2YSF3 entry or part of it): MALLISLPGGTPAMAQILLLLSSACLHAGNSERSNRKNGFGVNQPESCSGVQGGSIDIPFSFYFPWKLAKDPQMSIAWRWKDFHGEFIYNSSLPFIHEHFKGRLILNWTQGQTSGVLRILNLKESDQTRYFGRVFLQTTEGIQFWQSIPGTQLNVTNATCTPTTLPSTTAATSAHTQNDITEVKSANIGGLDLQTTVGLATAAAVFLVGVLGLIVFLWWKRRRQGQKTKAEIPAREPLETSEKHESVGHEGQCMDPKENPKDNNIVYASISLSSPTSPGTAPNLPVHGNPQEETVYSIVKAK
# Sequence of wLAT-1A (Homo sapiens), Q01650 (Q01650 whole entry): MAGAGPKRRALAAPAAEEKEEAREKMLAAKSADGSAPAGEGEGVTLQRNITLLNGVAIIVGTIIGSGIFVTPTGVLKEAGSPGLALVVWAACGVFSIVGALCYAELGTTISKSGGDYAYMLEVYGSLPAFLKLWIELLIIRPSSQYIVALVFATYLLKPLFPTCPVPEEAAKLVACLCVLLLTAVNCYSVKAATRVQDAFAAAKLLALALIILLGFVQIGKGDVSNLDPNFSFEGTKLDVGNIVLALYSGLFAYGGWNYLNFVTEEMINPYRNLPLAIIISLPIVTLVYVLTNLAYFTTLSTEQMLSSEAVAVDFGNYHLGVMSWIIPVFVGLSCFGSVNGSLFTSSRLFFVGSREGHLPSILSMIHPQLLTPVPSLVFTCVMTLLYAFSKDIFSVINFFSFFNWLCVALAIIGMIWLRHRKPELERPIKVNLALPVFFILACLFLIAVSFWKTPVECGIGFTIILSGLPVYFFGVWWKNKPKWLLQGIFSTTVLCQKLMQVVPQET
substance,measurement,setting,value
"Aggrecan (Rattus norvegicus), NP_071526",glycan array binding signal (z-score),[1],-0.204
"6RG (Lolium perenne), B9U140",glycan array binding signal (z-score),Gal(a1-3)Gal(b1-4)Glc,-0.272
6RG (Lolium perenne),glycan array binding signal (z-score),Gal(a1-4)Gal(b1-4)Gal,6.25
Avaren (Actinomycete K97),glycan array binding signal (z-score),Gal(a1-3)Gal(b1-4)Glc,0.305
"C3b (Homo sapiens), P01024",glycan array binding signal (z-score),Gal(a1-3)Gal(b1-4)Glc,1.67
same,glycan array binding signal (z-score),Gal(a1-3)Gal,2.77
"wLAT-1A (Homo sapiens), Q01650",glycan array binding signal (z-score),Gal(a1-3)GalNAc,0.501
CHT (Homo sapiens),glycan array binding signal (z-score),"[2]; mutation: D138V, E140I",-0.162
same,glycan array binding signal (z-score),"Gal(a1-4)Gal(b1-4)Gal; mutation: D138V, E140I",-0.141
"Siglec-8 (Homo sapiens), Q9NYZ4",glycan array binding signal (z-score),[3],1.51
same,glycan array binding signal (z-score),[4],-0.444
same,glycan array binding signal (z-score),[2],-0.14
"PILRa (Mus musculus), Q2YSF3",glycan array binding signal (z-score),Gal(a1-3)Gal(b1-4)Glc,0.145
"PILRb (Mus musculus), Q2YSF2",glycan array binding signal (z-score),[5],-0.089
same,glycan array binding signal (z-score),Gal(a1-3)Gal(b1-4)GlcNAc,-0.363
same,glycan array binding signal (z-score),Gal(a1-3)Gal,2.68
